Values joined by “and” are separate entries in the source; they are usually repeats but may differ in a detail not shown here. Equal values may be shown once. Among all 5,500 compounds or so, about 2,000 (36%) were called active. Roughly 18% stayed inconclusive and do not appear here. Rule as the data show it: active = normalized growth mostly below about 0.91 (no sharp cut-off); inconclusive = no clear call, values can overlap the other calls; inactive = mostly above about 0.92. This is one part of the list.
Assay: chemical genetic growth profiling, strain panel (AID 1159580);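 also: tested at 20 µM; growth read once vehicle control cultures reached saturation at 30 °C; 1 = growth at the plate median or of vehicle wells; lower values mean less growth of the strain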
Details: S. cerevisiae deletion strains, growth OD

Measured: normalized growth

Cc1ccc(-c2cc(C(F)(F)F)nn2-c2ccc(S(N)(=O)=O)cc2)cc1
inactive: locus YAL013W, strain DEP1, active compounds read low 1 | locus YAL021C, strain ccr4, active compounds read low 1 | locus YAL026C, strain drs2, active compounds read low 1.03 | locus YAL030W, strain snc1, active compounds read low 1.03 | locus YBL061C, strain skt5, active compounds read low 1.02 | locus YBR009C, strain hhf1, active compounds read low 1.03 | locus YBR021W, strain FUR4, active compounds read low 1 | locus YBR023C, strain chs3, active compounds read low 1.02 | locus YBR171W, strain sec66, active compounds read low 1.05 | locus YBR229C, strain ROT2, active compounds read low 0.992 | locus YBR231C, strain swc5, active compounds read low 1.05 | locus YBR279W, strain paf1, active compounds read low 1.02 | locus YCL011C, strain gbp2, active compounds read low 1.03 | locus YCL016C, strain dcc1, active compounds read low 1.03 | locus YCL029C, strain bik1, active compounds read low 1.04 | locus YCL061C, strain MRC1, active compounds read low 1.02 | locus YCL069W, strain vba3, active compounds read low 1.03 | locus YCR088W, strain abp1, active compounds read low 1.02 | locus YDL005C, strain med2, active compounds read low 1.03 | locus YDL035C, strain GPR1, active compounds read low 0.979 | locus YDL040C, strain nat1, active compounds read low 1.03 | locus YDL074C, strain BRE1, active compounds read low 0.975 | locus YDL101C, strain DUN1, active compounds read low 1.02 | locus YDL134C, strain PPH21, active compounds read low 0.999 | locus YDL185W, strain tfp1, active compounds read low 1.02 | locus YDL192W, strain arf1, active compounds read low 0.998 | locus YDR001C, strain nth1, active compounds read low 1.02 | locus YDR069C, strain doa4, active compounds read low 1.02 | locus YDR101C, strain arx1, active compounds read low 1.01 | locus YDR137W, strain rgp1, active compounds read low 1.02 | locus YDR150W, strain NUM1, active compounds read low 1 | locus YDR159W, strain sac3, active compounds read low 1.02 | locus YDR162C, strain NBP2, active compounds read low 0.988 | locus YDR195W, strain ref2 1.05 | locus YDR297W, strain sur2, active compounds read low 1.02 | locus YDR318W, strain mcm21, active compounds read low 1.02 | locus YDR334W, strain swr1, active compounds read low 1.04 | locus YDR335W, strain msn5, active compounds read low 1.03 | locus YDR388W, active compounds read low 1.01 | locus YDR392W, strain spt3, active compounds read low 1.03 | locus YDR502C, strain sam2, active compounds read low 1 | locus YEL003W, strain gim4, active compounds read low 1.03 | locus YEL037C, strain rad23, active compounds read low 1.03 | locus YEL061C, strain CIN8 (second series), active compounds read low 1.04 | locus YEL061C, strain CIN8, active compounds read low 0.994 | locus YER015W, strain faa2, active compounds read low 1.03 | locus YER016W, strain bim1, active compounds read low 1.03 | locus YER110C, active compounds read low 1.02 | locus YER111C, strain swi4, active compounds read low 1.05 | locus YER155C, strain BEM2 (second series), active compounds read low 1.04 | locus YER155C, strain BEM2, active compounds read low 1.01 | locus YER167W, strain BCK2, active compounds read low 0.998 | locus YFR010W, strain ubp6, active compounds read low 1.04 | locus YGL078C, strain dbp3, active compounds read low 0.996 | locus YGL086W, strain mad1, active compounds read low 0.991 | locus YGL167C, strain pmr1, active compounds read low 1.04 | locus YGL173C, strain kem1, active compounds read low 1.01 | locus YGL227W, strain vid30, active compounds read low 1.04 | locus YGL240W, strain doc1, active compounds read low 1.04 | locus YGL248W, strain PDE1, active compounds read low 0.996 | locus YGL253W, strain hxk2, active compounds read low 1.02 | locus YGR078C, strain PAC10, active compounds read low 1.01 | locus YGR135W, strain pre9, active compounds read low 1.02 | locus YGR229C, strain SMI1, active compounds read low 0.998 | locus YGR252W, strain gcn5, active compounds read low 0.962 | locus YHR013C, strain ard1, active compounds read low 1.06 | locus YHR027C, strain rpn1, active compounds read low 1.03 | locus YHR030C, strain SLT2, active compounds read low 1.01 and 0.968 | locus YHR079C, strain IRE1 (second series), active compounds read low 1.02 | locus YHR079C, strain IRE1, active compounds read low 0.963 | locus YHR094C, strain hxt1, active compounds read low 1.01 | locus YHR129C, strain ARP1, active compounds read low 1 | locus YHR142W, strain chs7, active compounds read low 1.03 | locus YHR200W, strain rpn10, active compounds read low 1.01 | locus YIL066C, strain RNR3, active compounds read low 0.994 | locus YIL073C, strain SPO22, active compounds read low 0.994 | locus YIL125W, strain kgd1, active compounds read low 1.01 | locus YIR030C, strain dcg1, active compounds read low 1.01 | locus YJL092W, strain hpr5, active compounds read low 1.02 | locus YJL095W, strain BCK1 (second series), active compounds read low 1.02 | locus YJL095W, strain BCK1, active compounds read low 1.04 and 0.974 | locus YJL115W, strain asf1, active compounds read low 1.03 | locus YJL129C, strain trk1, active compounds read low 1.06 | locus YJL134W, strain LCB3, active compounds read low 1 | locus YJL154C, strain vps35, active compounds read low 1.02 | locus YJL164C, strain tpk1, active compounds read low 1.03 | locus YJL166W, strain qcr8, active compounds read low 1.01 | locus YJL168C, strain set2, active compounds read low 1.02 | locus YJL187C, strain SWE1 (second series), active compounds read low 1.03 | locus YJL187C, strain SWE1, active compounds read low 1.02 | locus YJR043C, strain POL32, active compounds read low 1.01 | locus YJR066W, strain TOR1, active compounds read low 0.974

Reference: PubChem BioAssay AID1159580 (chemical genetic matrix, 2015)
